Laboratory results reported in PubChem BioAssay (NCI).
Compounds without any hit were thinned out: in the full panel of roughly 79,000, 15% have a hit. Active and inactive are the calls of the source. Rule as the data show it: active = growth inhibition above about 70%; inactive = the rest.

Assays:
[1] = NCI Yeast Anticancer Drug Screen. Data for the rad50 strain (AID 155);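 also: 0% = growth of vehicle-only cultures of the same strain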; details: S. cerevisiae rad50 strain growth inhibition, hits give high values
Procedure, shortened: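 Compounds were tested on a yeast strain with an engineered DNA damage repair alteration; the reported value is growth inhibition normalised to vehicle treatment.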

[2] = NCI Yeast Anticancer Drug Screen. Data for the mec2-1 strain (AID 157); details: S. cerevisiae mec2-1 strain, hits give high values
Procedure, shortened: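 mec2-1 yeast strain, carrying an alteration in DNA damage repair or cell cycle control, was exposed to compounds; growth inhibition was measured relative to vehicle-treated controls.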

[3] = NCI Yeast Anticancer Drug Screen. Data for the sgs1 mgt1 strain (AID 161);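 also: 0% = growth of cultures given vehicle only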; details: S. cerevisiae sgs1 mgt1 strain, hits give high values
Procedure, shortened: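 Percent growth inhibition was derived by comparing compound-exposed mutant yeast with vehicle-exposed cultures. The strain carries alterations in DNA damage repair.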

[4] = NCI Yeast Anticancer Drug Screen. Data for the cln2 rad14 strain (AID 165);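 also: 0% = growth equal to vehicle treated cultures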; details: S. cerevisiae cln2 rad14 strain, hits give high values
Procedure, shortened: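 Yeast carrying cln2 and rad14 alterations (cell cycle control and DNA damage repair) were exposed to compounds. Growth inhibition was measured against vehicle-treated controls.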

[5] = NCI Yeast Anticancer Drug Screen. Data for the bub3 strain (AID 167); details: S. cerevisiae bub3 mutant strain, hits give high values
Procedure, shortened: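 Growth of a checkpoint-deficient yeast mutant is measured after compound exposure. Values represent inhibition relative to vehicle.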

[6] = NCI Yeast Anticancer Drug Screen. Data for the mlh1 rad18 strain (AID 175); details: S. cerevisiae mlh1 rad18 strain growth inhibition, hits give high values
Procedure, shortened: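 Growth inhibition of the yeast strain was measured after compound exposure and expressed relative to vehicle-treated controls. The strain carries defined defects in DNA damage repair.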

[7] = at 5.0 µM (retest, dose inferred, filed as 0.5)
[8] = at 50.0 µM (retest, dose inferred, filed as 5.0)

Measured: growth inhibition

C=C(C(N)=O)C(N)C(=O)O (stereo not given)
inactive: [1]; [7] -5% | [1]; [8] 9% | [1]; at 50.0 µM -20.1% | [2]; [7] 6% | [2]; [8] -2% | [2]; at 50.0 µM 9.85% | [3]; [7] -1% | [3]; [8] 0% | [3]; at 50.0 µM 13.1% | [4]; [7] 9% | [4]; [8] 2% | [4]; at 50.0 µM -7.4% | [5]; [7] -16% | [5]; [8] -2% | [5]; at 50.0 µM 40.5% | [6]; [7] 11% | [6]; [8] 32% | [6]; at 50.0 µM 7.45%

CN(C)CC(C)(CN(C)C)C(=O)/C=C/c1c(Cl)cccc1Cl
active: [1]; [8] 84% | [1]; at 50.0 µM 85% | [2]; [8] 73% | [2]; at 50.0 µM 93.7% | [3]; [8] 93% | [3]; at 50.0 µM 77.4% | [5]; [8] 87% | [5]; at 50.0 µM 81% | [6]; [8] 93% | [6]; at 50.0 µM 91.5%
inactive: [1]; [7] 5% | [2]; [7] -2% | [3]; [7] 1% | [4]; [7] 3% | [4]; [8] 56% | [4]; at 50.0 µM 18.9% | [5]; [7] 4% | [6]; [7] 7%

COc1ccc2nc3cc([N+](=O)[O-])ccc3c(NNc3ccccc3)c2c1
inactive: [1]; [7] -2% | [1]; [8] -5% | [1]; at 50.0 µM 62.2% | [2]; [7] 5% | [2]; [8] -4% | [2]; at 50.0 µM 1.7% | [3]; [7] -2% | [3]; [8] -13% | [3]; at 50.0 µM 49.1% | [4]; [7] 3% | [4]; [8] -12% | [4]; at 50.0 µM 29.7% | [5]; [7] 3% | [5]; [8] 6% | [5]; at 50.0 µM 5% | [6]; [7] 0% | [6]; [8] -11% | [6]; at 50.0 µM 60.8%

CC1=C(C2=C(C)C(=O)C(=O)c3cc(C)ccc32)c2ccc(C)cc2C(=O)C1=O
active: [1]; [7] 89% | [1]; [8] 98% | [1]; at 50.0 µM 86.7% | [2]; [7] 95% | [2]; [8] 99% | [2]; at 50.0 µM 91.5% | [3]; [7] 98% | [3]; [8] 99% | [3]; at 50.0 µM 91.8% | [4]; [7] 71% | [4]; [8] 98% | [4]; at 50.0 µM 89.8% | [5]; [7] 98% | [5]; [8] 99% | [5]; at 50.0 µM 90.9% | [6]; [7] 97% | [6]; [8] 99% | [6]; at 50.0 µM 91%

COc1ccc(NC(=O)/C(=C/N2C(=O)/C(=C/c3ccc(OC)c(OC)c3)NC2=S)C(C)=O)cc1
active: [2]; [8] 85% | [3]; [8] 86% | [5]; [8] 76% | [6]; [8] 82% | [6]; at 50.0 µM 76.7%
inactive: [1]; [7] 5% | [1]; [8] 66% | [1]; at 50.0 µM 54.3% | [2]; [7] -3% | [2]; at 50.0 µM 53.1% | [3]; [7] -5% | [3]; at 50.0 µM 51.9% | [4]; [7] -22% | [4]; [8] 51% | [4]; at 50.0 µM 37% | [5]; [7] -21% | [5]; at 50.0 µM 64.8% | [6]; [7] -6%

CCOc1cc(F)c([N+](=O)[O-])cc1[N+](=O)[O-]
active: [1]; [7] 92% | [1]; [8] 99% | [1]; at 50.0 µM 98.7% | [2]; [7] 94% | [2]; [8] 100% | [3]; [7] 96% | [3]; [8] 99% | [4]; [7] 97% | [4]; [8] 100% | [4]; at 50.0 µM 98.4% | [5]; [7] 91% | [5]; [8] 99% | [5]; at 50.0 µM 99% | [6]; [7] 92% | [6]; [8] 100% | [6]; at 50.0 µM 98.5%
inactive: [2]; at 50.0 µM 54.4% | [3]; at 50.0 µM 51.5%

CCN(CC)CCNc1ccc([N+](=O)[O-])c2sc3ccccc3c(=O)c12
inactive: [1]; [7] 46% | [2]; [7] 13% | [3]; [7] 19% | [3]; at 50.0 µM 41.2% | [4]; [7] 12% | [4]; [8] 60% | [4]; at 50.0 µM 20.5% | [5]; [7] 27% | [5]; at 50.0 µM 17.7% | [6]; [7] 33%
active: [1]; [8] 95% | [1]; at 50.0 µM 86.2% | [2]; [8] 85% | [2]; at 50.0 µM 90.7% | [3]; [8] 84% | [5]; [8] 98% | [6]; [8] 88% | [6]; at 50.0 µM 90.3%

NNc1ccc(Cl)cc1Cl
active: [1]; [7] 79% | [1]; [8] 97% | [1]; at 50.0 µM 98.4% | [2]; [8] 99% | [2]; at 50.0 µM 99.4% | [3]; [8] 98% | [4]; [7] 75% | [4]; [8] 99% | [5]; [7] 85% | [5]; [8] 98% | [5]; at 50.0 µM 98.8% | [6]; [7] 77% | [6]; [8] 98%
inactive: [2]; [7] 54% | [3]; [7] 66% | [3]; at 50.0 µM 50.6% | [4]; at 50.0 µM 58.6% | [6]; at 50.0 µM 48.1%

N=C1C=C(N)C(=O)c2ccccc21
active: [1]; [8] 87% | [1]; at 50.0 µM 97.5% | [3]; [8] 80% | [3]; at 50.0 µM 93.8% | [4]; at 50.0 µM 75.9% | [5]; [8] 85% | [5]; at 50.0 µM 94.3% | [6]; [8] 83% | [6]; at 50.0 µM 95%
inactive: [1]; [7] 29% | [2]; [7] 16% | [2]; [8] 40% | [2]; at 50.0 µM 65.5% | [3]; [7] 25% | [4]; [7] 12% | [4]; [8] 54% | [5]; [7] 31% | [6]; [7] 20%

CC(C)Nc1ccc(Nc2ccc(NC(C)C)cc2)cc1
active: [1]; [8] 81% | [2]; [8] 74% | [2]; at 50.0 µM 97% | [4]; [8] 73% | [4]; at 50.0 µM 92.9% | [5]; [8] 80% | [5]; at 50.0 µM 92.5% | [6]; at 50.0 µM 92.3%
inactive: [1]; [7] 0% | [1]; at 50.0 µM 65.7% | [2]; [7] -21% | [3]; [7] -1% | [3]; [8] 59% | [3]; at 50.0 µM 48% | [4]; [7] -10% | [5]; [7] -7% | [6]; [7] -15% | [6]; [8] 51%
